A selection: hits, their analogues and other compounds. The true share with any hit is near 19%.
DT40 TDP1 CPT: qHTS for Inhibitors of human tyrosyl-DNA phosphodiesterase 1 (TDP1): qHTS in cells in presence of CPT | chicken DT40 Tdp1-/-;hTDP1 cells + 20 nM CPT, ATP luminescence, 48 h | Potency, µM (highest dose often 46.2 µM), for inactives: at the top dose activity change, negative = growth inhibition, hits mostly inhibitors | 12% of 420,000 active; note: potency is the fitted concentration of half-maximal effect; nearly all actives have a fitted effect of over 55% in size
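Chicken DT40 Tdp1-/- cells stably complemented with human TDP1 were seeded at 400 cells/well in medium containing 20 nM camptothecin, exposed to pin-transferred compounds, and grown at 37 °C for at least 48 hr. Viability was read as ATP luminescence.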
HT1080 IDH1KD tx: qHTS for induction of synthetic lethality in tumor cells producing 2HG: qHTS for the HT-1080-IDH1KD cell line. HT-1080 IDH1 knockdown viability, ATP luminescence, 48 h. Potency, µM (highest dose often 46.1 µM), for inactives: top-dose activity, negative = toxicity, usual class: cytotoxic. 2% of 360,000 active;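 note: potency is the fitted concentration of half-maximal effect; 0% = DMSO wells and -100% = cell-free medium wells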
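Luminescent ATP read-out (CellTiter-Glo, 10 min at room temperature) after 48 h compound exposure at 37 °C gave viability of IDH1-knockdown HT-1080 cells. Activity was normalised to DMSO and cell-free wells, then fitted as concentration-response curves.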
IL-1B inflam inh: qHTS for Inhibitors of Inflammasome Signaling: IL-1-beta AlphaLISA Primary Screen. 4.7% of 360,000 active. activity change, % at 57.5 µM. THP-1 LPS/ATP IL-1B secretion, AlphaLISA, 16 h; stronger effect = lower value. AID 743279, 2014; in the data active = activity change below about -50%; inconclusive = mostly about -30% to -49%
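THP-1 cells pretreated 1 hr with compounds (up to 57.5 uM final), then stimulated with LPS (250 ng/mL final) plus ATP (1.25 mM final); secreted IL-1B measured by AlphaLISA after 16 hr, decreased signal indicating inhibition.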
TDP1 cell noCPT: qHTS for Inhibitors of human tyrosyl-DNA phosphodiesterase 1 (TDP1): qHTS in cells in absence of CPT. DT40 Tdp1-/- hTDP1 cells, no CPT, ATP luminescence, 48 h. Potency, µM (top dose mostly 46.2 µM), without a hit: at the top dose activity change, negative = growth inhibition, most hits filed as inhibitors. 15% of 420,000 active. AID 686978, 2013; note: potency is the fitted concentration of half-maximal effect; nearly all actives have a fitted effect of over 55% in size
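Seeded 400 DT40-hTDP1 cells/well (vehicle DMSO, no 20 nM CPT); pinned compounds; ≥48 hr at 37 °C; CellTiter-Glo luminescence as viability measure.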
ELG1 repair inh: qHTS screen for small molecules that inhibit ELG1-dependent DNA repair in human embryonic kidney (HEK293T) cells expressing luciferase-tagged ELG1 | AID 504467, 2011 | Potency, µM (titrated, usually from 46.1 µM), inactives show top-dose activity change, negative = inhibition, most hits filed as inhibitors | 2.3% of 330,000 active | HEK293T ELG1-luciferase reporter, luminescence, 16 h; DNA damage induced by 5-fluorouridine; note: potency is the fitted concentration of half-maximal effect; nearly all actives have a fitted effect of over 55% in size
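DMSO vehicle served as the neutral condition. Each well held 2,000 cells given 5-fluorouridine plus compound; after 16 hr at 37 °C/5% CO2, ONE-Glo was added and luciferase measured 30 min later.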
HT1080NT lethal: qHTS for induction of synthetic lethality in tumor cells producing 2HG: qHTS for the HT-1080-NT fibrosarcoma cell line | HT-1080-NT fibrosarcoma viability, CellTiter-Glo ATP luminescence, 48 h | Potency, µM (titrated, usually from 46.1 µM), for inactives: at the top dose activity, negative = less viability, actives largely listed as cytotoxic | 1.6% of 360,000 active;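 note: NT is the 2HG producing partner of a matched IDH1 knockdown line; potency is the fitted concentration of half-maximal effect; 0% = DMSO-treated cells and -100% = media-only wells without cells; nearly all actives have a fitted effect of over 55% in size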
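Fibrosarcoma NT cells, 750 per well in 5% FBS RPMI, were exposed to compound for 48 hours. Viability: CellTiter-Glo luminescence.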
An asterisk follows results filed as active; ? = inconclusive; · = no result shown; ! = not confirmed by another sample; [ ] = another dose, or the depositor's remark. Unless noted, calls come from the whole dose curve; as a rule, active = well fitted curve in the direction sought with a large enough effect; inconclusive = small, poorly fitted or top-dose-only effect, or another doubt; inactive = no such curve, though single readings can be large; an effect the other way counts as inactive or inconclusive. Unless noted, % is set by controls: 0 for no effect and ±100 for the full control effect.

SMILES	DT40 TDP1 CPT	HT1080 IDH1KD tx	IL-1B inflam inh	TDP1 cell noCPT	ELG1 repair inh	HT1080NT lethal
O=C(Nc1ccc(F)cc1)Nc1cccnc1	?	12%	-18	-3%	16%	0%
COc1cc(OC)cc(-c2nnc(SCc3cccnc3)o2)c1	26µM*	18%	-9	-25%	4%	11%
CC(C)(C)NC(=O)c1cccc(NC(=O)c2ccc(NC(=O)c3ccco3)cc2)c1	13µM*	·	-70*	?	?	·
CC(C)c1nc2ccc(C(=O)NCc3ccc(F)cc3)cc2o1	-26%	·	·	?	·	·
O=C(OCc1ccccc1)N1CCC2CC1c1cc(N3CCCCC3)ccc12 (stereo unspecified)	?	-13%	-1	?	·	-1%
Cc1cc(C)n(-c2ccc(C(=O)Nc3cccc([N+](=O)[O-])c3)cc2)n1	-23%	-14%	?	?	?	?
COc1ccc(C(CNC(=O)c2cc3ccccc3cc2OC)N2CCCC2)cc1 (stereo unspecified)	?	0%	0	?	-8%	-1%
CC(C)c1ccc(NC(=O)CCCN2C(=S)NC(C)(C)CC2C)cc1 (stereo unspecified)	?	-22%	-4	?	-27%	-2%
CC(C)c1cc(CNC(=O)C2CCC(=O)N(CCc3ccc(Cl)cc3)C2)on1 (stereo unspecified)	4%	26%	9	0%	1%	21%
CCCc1cc(=O)[nH]c(SCC(=O)Nc2ncc(S(=O)(=O)c3ccc([N+](=O)[O-])cc3)s2)n1	?	1%	23	?	0%	14%
Cc1ccccc1-n1nc(C(=O)c2cccs2)cc(-c2nc3ccccc3[nH]2)c1=N	12µM*	-16%	14	7.3µM*	13µM*	-7%
CCOc1ccc(CNC(=O)c2ccc3c(c2)nc2n3CCCCC2)cc1	-25%	·	·	-34%	·	·
CCCCn1c(O)c(N=Nc2ccccc2O)c2ccccc21	23µM*	-8%	-2	?	1%	-14%
CCc1ccc(-c2nc(CSCC(=O)N3CCN(c4ncccn4)CC3)c(C)o2)cc1	?	1%	43	?	15µM*	-6%
COc1ccc(CN2C(=O)C(CC(C)C)Nc3ncnc(N4CCN(c5ccccc5)CC4)c32)cc1 (stereo unspecified)	18µM*	-8%	-62*!	?	-2%	?
COc1cccc(C(=O)NCc2ccco2)c1OC	2%	9%	-11	1%	0%	3%
N#Cc1cccc(-c2nc(N3CCNCC3)c3ccccc3n2)c1	?	·	·	18µM*	·	·
O=C(NCc1ccco1)c1cc(S(=O)(=O)N2CCOCC2)c(Cl)cc1Cl	-18%	2%	3	-20%	?	2%
Cn1c(=O)c2c([nH]c(=O)n2Cc2ccc(Cl)cc2Cl)n(C)c1=O	2%	·	·	8%	·	·
Cc1c(CN2CCCC(CO)(Cc3cccc(Cl)c3)C2)cnn1C (stereo unspecified)	-22%	4%	-14	12%	9%	3%
Cc1ccc(C)c(NC(=O)COc2coc(CN3CCc4ccccc4C3)cc2=O)c1	18µM*	-5%	-7	16µM*	-6%	-11%
CC(=O)N1CCc2cc(S(=O)(=O)NCCC3=CCCCC3)ccc21	9.2µM*	21µM*	1	2.6µM*	·	-9%
CCC/C=C/c1ccc(CN2C(CC(C)C)C(=O)N(Cc3cn(Cc4ccco4)nn3)CCS2(=O)=O)cc1 (stereo unspecified)	?	?	-62*	?	·	?
CCNc1nc(-c2sc(NC(=O)C(C)(C)C)nc2C)c(-n2cc(-c3ccccc3)nn2)s1	10µM*	?	-77*	7.3µM*	·	?
O=C1C=C(c2ccccc2)C[C@@H](c2ccc3c(c2)OCO3)C1	-15%	6%	-23	-25%	12%	5%
SMILES	DT40 TDP1 CPT	HT1080 IDH1KD tx	IL-1B inflam inh	TDP1 cell noCPT	ELG1 repair inh	HT1080NT lethal
CN1CCN(c2ccccc2NC(=O)c2ccc(N3CCCC3)c([N+](=O)[O-])c2)CC1	?	?	-78*	?	?	13µM*
CCCSc1nc2sc3c(c2c(=O)n1-c1ccc(C)cc1)CCCC3	?	·	·	9.2µM*	·	·
CC1CCn2c(nc3cc(C(=O)NCCc4ccccc4)ccc32)C1 (stereo unspecified)	-27%	·	·	?	·	·
CN(C)c1ccc(CCc2ccnc3ccccc23)cc1	13µM*	·	·	14µM*	·	·
COC(=O)CN(C#N)c1nc(NC(C)C)nc(OC)n1	1%	-9%	0	-13%	8%	-1%
CCCN(CC(=O)Nc1ccccc1C)C(=O)CCl	2.6µM*	4.1µM*	-95*	2.1µM*	7.3µM*	8.2µM*
Cc1cc(C)cc(NS(=O)(=O)c2ccc(NC(=S)NC(=O)c3ccc(Br)o3)cc2)c1	16µM*	?	-8	16µM*	?	?
CCOC(=O)c1cnc(SC)nc1Oc1cccc(NC(=O)c2ccc(C)cc2)c1	?	10%[9.24 µM]	25	15µM*	?	13%
CCc1c(C(=O)c2ccc(Cl)cc2)oc2c(C)c3oc(=O)cc(C)c3cc12	-16%	9%	6	-8%	?	15%
O=C(NC1CCCCC1)NC1CCCCC1	-21%	·	·	-13%	·	·
